We go through 52 compounds from the antibiotic and cytotoxicity screens of Wong et al. (2023).

Hit rate of the full screen: of about 39,000 compounds, about 1,500 (3.8%) were called active. The full list was thinned out, with actives kept by preference.

The assay concerns HSkMC (human skeletal muscle cells). In words: cytotoxicity call (relative viability < 0.9). The settings on record: 10 µM.
For `Cc1ccc(S(=O)(=O)Nc2ccc3c(c2)C(=O)N([C@H](C)CO)C[C@@H](C)[C@@H](CN(C)C(=O)Nc2cccc4ccccc24)O3)cc1`, the cytotoxicity call is “inactive”.

With `C[C@@H]1CN([C@@H](C)CO)C(=O)c2cc(NS(=O)(=O)c3ccc(Cl)cc3)ccc2O[C@@H]1CN(C)Cc1ccc(-c2ccccc2)cc1`, the cytotoxicity call was “active”.

`Cc1cc(C(=O)Nc2cccc3c2O[C@H](CN(C)S(=O)(=O)c2ccccc2)[C@H](C)CN([C@@H](C)CO)C3=O)n(C)n1`: the cytotoxicity call is “inactive”.

In the case of `CC(=O)N(C)C[C@@H]1Oc2ncc(C#CC(C)(C)O)cc2C(=O)N([C@@H](C)CO)C[C@@H]1C`, the cytotoxicity call was “active”.

As for `C[C@@H]1CN([C@@H](C)CO)C(=O)c2c(c3ccccc3n2C)-c2ccccc2CO[C@@H]1CN(C)Cc1ccc(-c2ccccc2)cc1`, the cytotoxicity call was “active”.

As to `C[C@@H]1CN([C@@H](C)CO)C(=O)c2cc(NC(=O)Nc3cccc4ccccc34)ccc2O[C@@H](C)CCCCO[C@H]1CN(C)Cc1ccccc1`, the cytotoxicity call was “inactive”.

For `C[C@H](CO)N1C[C@H](C)[C@H](CN(C)Cc2ccc(-c3ccccc3)cc2)Oc2c(NC(=O)Nc3ccc(F)cc3)cccc2C1=O`, the cytotoxicity call is “inactive”.

On to `S=C1C=C(N2CCCCC2)C[C@H](c2ccc(Cl)cc2)S1`, for which the cytotoxicity call is “inactive”.

Regarding `COC(=O)C1=C(C)NC(C)=C(C(=O)NCCCN2CCC(c3ccccc3)(c3ccccc3)CC2)[C@@H]1c1ccc([N+](=O)[O-])cc1`, the cytotoxicity call is “inactive”.

Take `C[C@@H]1CN([C@H](C)CO)C(=O)c2cccc(NC(=O)Nc3ccc(C(F)(F)F)cc3)c2O[C@@H]1CN(C)C(=O)Nc1ccc(C(F)(F)F)cc1`: the cytotoxicity call is “active”.

`C[C@H]1CN([C@@H](C)CO)C(=O)c2cc(NS(=O)(=O)c3ccc(Cl)cc3)ccc2O[C@@H]1CN(C)Cc1ccc(Oc2ccccc2)cc1`: the cytotoxicity call is “active”.

Turning to `C[C@H](CO)N1C[C@H](C)[C@@H](CN(C)C(=O)Nc2ccc(C(F)(F)F)cc2)Oc2ncc(-c3ccc(C#N)cc3)cc2C1=O`, the cytotoxicity call is “inactive”.

`C[C@@H]1CN([C@H](C)CO)C(=O)c2cc(NC(=O)Nc3ccc(C(F)(F)F)cc3)ccc2O[C@H]1CN(C)Cc1ccc(Cl)c(Cl)c1`: the cytotoxicity call was “active”.

Take `COc1ccc2c3c([nH]c2c1)[C@H](CO)N(C[C@]13CCN(CC1)CC1CCCC1)C(=O)CN1CCOCC1`: the cytotoxicity call is “inactive”.

For the compound `COc1ccccc1CNC(=O)C[C@@H]1C[C@@H]2c3cc(NS(=O)(=O)c4ccc(F)cc4)ccc3O[C@@H]2[C@@H](CO)O1`, the cytotoxicity call is “inactive”.

`C[C@@H]1CN([C@@H](C)CO)C(=O)Cc2cc(NC(=O)C3CCCCC3)ccc2O[C@@H]1CN(C)Cc1ccc(C(F)(F)F)cc1`: the cytotoxicity call is “active”.

Turning to `C=C1C(c2ccc(C)cc2)=CCc2cc(C)cc(C)c21`, the cytotoxicity call is “inactive”.

As for `C[C@@H]1CN([C@@H](C)CO)C(=O)Cc2cc(NC(=O)Nc3ccc(F)cc3)ccc2O[C@@H]1CN(C)Cc1ccc(Oc2ccccc2)cc1`, the cytotoxicity call was “inactive”.

As to `C[C@H](CO)N1C[C@H](C)[C@H](CN(C)Cc2cccc(C(F)(F)F)c2)Oc2ncc(-c3ccccc3)cc2C1=O`, the cytotoxicity call is “inactive”.

Regarding `Cn1nnc2c(N3CCC(O)CC3)ncnc21`, the cytotoxicity call was “inactive”.

Consider `C[C@@H]1CN([C@@H](C)CO)C(=O)c2cccc(NC(=O)Nc3cccc4ccccc34)c2O[C@H]1CN(C)S(=O)(=O)c1cccs1`, for which the cytotoxicity call is “inactive”.

With `C[C@H](CO)N1C[C@H](C)[C@H](CN(C)S(=O)(=O)c2ccc(F)cc2)Oc2c(NC(=O)Nc3cccc4ccccc34)cccc2C1=O`, the cytotoxicity call is “active”.

Take `CCn1c(Cl)nc2c1c(=O)n(C)c(=O)n2C`: the cytotoxicity call was “inactive”.

In the case of `CCCC[P+](CCCC)(CCCC)Cc1ccc(NC(=O)[C@@H](Cc2ccc3ccccc3c2)N=C(NC2CCCCC2)NC2CCCCC2)cc1`, the cytotoxicity call is “active”.

As for `C[C@H](CO)N1C[C@H](C)[C@H](CN(C)Cc2ccccc2)Oc2ccc(NC(=O)Nc3ccc(C(F)(F)F)cc3)cc2CC1=O`, the cytotoxicity call is “active”.

Consider `C[C@@H]1CCCCO[C@@H](CN(C)Cc2ccc(C(F)(F)F)cc2)[C@H](C)CN([C@@H](C)CO)C(=O)c2cc(NC(=O)Nc3cccc4ccccc34)ccc2O1`, for which the cytotoxicity call is “inactive”.

Turning to `COc1ccc(S(=O)(=O)Nc2ccc3c(c2)CC(=O)N([C@@H](C)CO)C[C@@H](C)[C@@H](CN(C)Cc2ccc(Oc4ccccc4)cc2)O3)cc1`, the cytotoxicity call is “inactive”.

On to `COc1ccc(NC(=O)Nc2ccc3c(c2)C(=O)N([C@H](C)CO)C[C@H](C)[C@H](CN(C)S(=O)(=O)c2ccccc2)OCCCC[C@H](C)O3)cc1`, for which the cytotoxicity call was “inactive”.

`COCCNC(=O)C[C@H]1CC[C@H]2[C@@H](COC[C@@H](O)CN2C(=O)Nc2ccc3c(c2)OCO3)O1`: the cytotoxicity call is “inactive”.

For `Cc1noc(C)c1NC(=O)N(C)C[C@H]1Oc2ccc(NS(=O)(=O)c3cccs3)cc2CC(=O)N([C@@H](C)CO)C[C@@H]1C`, the cytotoxicity call was “inactive”.

Take `O=C1CN(S(=O)(=O)Cc2ccccc2)C[C@H]2[C@H](c3ccc(C#Cc4cccc(F)c4)cc3)[C@@H](CO)N12`: the cytotoxicity call was “inactive”.

Regarding `Cc1noc(C)c1NC(=O)Nc1ccc2c(c1)C(=O)N([C@@H](C)CO)C[C@H](C)[C@H](CN(C)Cc1ccc3c(c1)OCO3)OCCCC[C@H](C)O2`, the cytotoxicity call was “inactive”.

Regarding `C[C@H]1CN([C@@H](C)CO)C(=O)c2cc(NC(=O)Nc3cccc4ccccc34)ccc2O[C@H]1CN(C)Cc1ccc(-c2ccccc2)cc1`, the cytotoxicity call is “inactive”.

Turning to `NC(=O)N1CCC(CC(=O)N2CCC([C@H]3c4ncc(Br)cc4CCc4cc(Cl)cc(Br)c43)CC2)CC1`, the cytotoxicity call is “inactive”.

Take `COc1ccc(S(=O)(=O)Nc2ccc3c(c2)C(=O)N([C@@H](C)CO)C[C@@H](C)[C@@H](CN(C)Cc2ccc(C(F)(F)F)cc2)OCCCC[C@H](C)O3)cc1`: the cytotoxicity call was “inactive”.

In the case of `Cn1cnc(CCNC(=O)C[C@@H]2CC[C@H]3[C@@H](COC[C@@H](O)CN3C(=O)Nc3ccc(Cl)cc3)O2)c1`, the cytotoxicity call was “inactive”.

On to `C[C@@H]1CN([C@@H](C)CO)C(=O)c2cc(NS(=O)(=O)c3ccc(F)cc3)ccc2O[C@@H](C)CCCCO[C@@H]1CN(C)C(=O)Nc1ccccc1`, for which the cytotoxicity call is “inactive”.

Turning to `COc1ccc(NC(=O)Nc2ccc3c(c2)C(=O)N([C@H](C)CO)C[C@@H](C)[C@H](CN(C)S(=O)(=O)c2ccc(Cl)cc2)OCCCC[C@@H](C)O3)cc1`, the cytotoxicity call was “inactive”.

On to `COc1ccc(S(=O)(=O)Nc2ccc3c(c2)C(=O)N([C@@H](C)CO)C[C@H](C)[C@H](CN(C)S(=O)(=O)c2cn(C)cn2)OCCCC[C@@H](C)O3)cc1`, for which the cytotoxicity call was “inactive”.

Consider `Cc1noc(C)c1NC(=O)Nc1ccc2c(c1)CC(=O)N([C@@H](C)CO)C[C@H](C)[C@H](CN(C)S(=O)(=O)c1cn(C)cn1)O2`, for which the cytotoxicity call was “inactive”.

`C[C@H](CO)N1C[C@H](C)[C@H](CN(C)Cc2ccc(Oc3ccccc3)cc2)Oc2cc(-c3ccncc3)ccc2S1(=O)=O`: the cytotoxicity call is “inactive”.

`C[C@@H]1CCCCO[C@@H](CN(C)C(=O)NC2CCCCC2)[C@H](C)CN([C@@H](C)CO)C(=O)c2cc(NC(=O)Nc3ccc(C(F)(F)F)cc3)ccc2O1`: the cytotoxicity call was “inactive”.

As to `COc1ccc(S(=O)(=O)N(C)C[C@@H]2Oc3ccc(NC(=O)Nc4cccc(C(F)(F)F)c4)cc3CC(=O)N([C@@H](C)CO)C[C@@H]2C)cc1Cl`, the cytotoxicity call was “active”.

As for `CO[C@H]1O[C@H](CO)[C@@H](OC(=O)Nc2ccc(Oc3ccccc3)cc2)[C@H](OC(=O)Nc2ccccc2)[C@H]1OC(=O)Nc1ccccc1`, the cytotoxicity call is “inactive”.

`Cc1ccc(S(=O)(=O)Nc2ccc3c(c2)C(=O)N([C@H](C)CO)C[C@@H](C)[C@H](CN(C)Cc2ccc(C(F)(F)F)cc2)O3)cc1`: the cytotoxicity call is “active”.

As for `C[C@@H]1CN([C@H](C)CO)C(=O)c2cc(NC(=O)Cc3ccccc3)ccc2O[C@@H]1CN(C)C(=O)Nc1ccc(C(F)(F)F)cc1`, the cytotoxicity call was “inactive”.

Consider `COc1ccc([Si](C)(C)[C@H]2[C@H](CCO)O[C@@]3(C(=O)N(Cc4ccc(N5C(=O)c6cccc7cccc5c67)cc4)c4ccccc43)[C@@H]2C)cc1`, for which the cytotoxicity call is “inactive”.

As to `C[C@@H]1CN([C@H](C)CO)C(=O)c2cccc(NC(=O)Nc3ccc(F)cc3)c2O[C@H]1CN(C)C(=O)Nc1cccc2ccccc12`, the cytotoxicity call was “inactive”.

Take `COc1ccc(CN(C)C[C@H]2Oc3c(NC(=O)C4CCOCC4)cccc3C(=O)N([C@@H](C)CO)C[C@@H]2C)cc1`: the cytotoxicity call was “inactive”.

With `C[C@@H]1CCCCO[C@@H](CN(C)C(=O)Nc2ccccc2)[C@H](C)CN([C@H](C)CO)C(=O)c2cc(NC(=O)CCC(F)(F)F)ccc2O1`, the cytotoxicity call was “inactive”.

For `CC(=O)n1cc([C@H]2C=C(C(=O)NCc3ccccc3)O[C@@H](OCc3ccc(CO)cc3)C2)c2ccccc21`, the cytotoxicity call is “inactive”.

On to `CC(C)NC(=O)N(C)C[C@@H]1Oc2ccc(NS(=O)(=O)c3cccs3)cc2C(=O)N([C@@H](C)CO)C[C@H]1C`, for which the cytotoxicity call is “inactive”.
